24 compounds from PubChem BioAssay (EPA / NIEHS) can be followed below.

SMILES strings stand for the structures. Values joined by “and” are separate entries in the source; they are usually repeats but may differ in a detail not shown here. Equal values may be shown once. Results filed as inconclusive are left out. Active and inactive are the calls of the source. The calls were made as follows: active = hit-call score of the fitted dose curve at least 0.9, where 1 is the maximum; inconclusive = response in the unintended direction; inactive = score below 0.9.

The nature of the test: TOX21_p53_BLA_p2_viability: Viability Assessment in the Tox21 HCT-116 p53 Agonism Beta-lactamase Assay, Phase 2 (AID 2283591).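 Also: compound exposure lasted 16 h at 37 °C; actives lower the ATP signal meaning cytotoxicity.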 From the text:
TOX21_p53_BLA_p2 is a cell-based, single-readout assay that uses HCT116, a human intestinal cell line, […] in a 1536-well plate.TOX21_p53_BLA_p2_viability is an assay readout measuring cellular ATP content and detected with CellTiter-Glo Luciferase-coupled ATP quantitation.TOX21_p53_BLA_p2_viability used a type of viability reporter where loss-of-signal activity can be used to understand changes in the cell viability. Furthermore, this assay endpoint can be referred to as a secondary readout, because this assay has produced multiple assay endpoints where this one serves a viability function. To generalize the intended target to other relatable targets, this assay endpoint is annotated to the cell cycle intended target family, where the subfamily is cytotoxicity.
Thawing Method: Place 14 mL of pre-warmed thaw medium into a 15 mL of conical tub. Remove the vial of cells to be thawed from liquid nitrogen and thaw rapidly by placing at 37C in a water bath with gentle agitation for 1-2 minutes. Decontaminate the vial by wiping with 70% ethanol before opening in a biological safety cabinet. Transfer the vial contents drop-wise into 14 mL of thaw medium in a sterile 15-mL conical tub. Centrifuge cells at 900 rpm for 4 minutes and resuspend in thaw medium. Transfer contents to the T75 tissue culture flask containing Thaw Medium and place flask in a humidified 37C/5% CO2 incubator. Switch to growth medium at first passage.Propagation Method: Aspirate medium, rinse once in DPBS, add 0.25% Trypsin/EDTA and swirl to coat the cell evenly. Add an equal volume of Growth Medium to inactivate Trypsin after 2-3 minutes incubation at 37C. Centrifuge cells at 900 rpm for 4 minutes and resuspend in growth medium. Cell should be passage or fed at least twice a week.Assay Protocol: Harvest cells from culture in growth medium and resuspend in assay medium. 2.2 Dispense 4000 cells/5 uL/well into 1536-well black/clear bottom plates using a Multidrop dispenser. After the cells were incubated at 37C for 5 hours, 23 nL of compounds dissolved in DMSO were transferred to the assay plate by a PinTool resulting in a 217-fold dilution. Incubate the plates for 16 hours at 37C, 5% CO2. Add 1 uL of 6X LiveBLAzer FRET B/G (CCF4-AM) Substrate Mixture to each well using a BioRAPTR dispenser and incubate the plates at room temperature for 2 hours. Measure fluorescence intensity at 460 and 530 nm emission and 405 nm excitation by an Envision detector. Data is expressed as the ratio of 460nm/530nm emissions. Add 4 uL of Cell-titer Glo to each well using BioRAPTR and incubate the plates at room temperature for […]. For cell viability readout that measures cytotoxicity, 4 ul/well of CellTiter-Glo reagent was added into the assay plates using a Flying Reagent Dispenser. After 30 min incubation at room temperature, the luminescence intensity in the plates was measured using a ViewLux plate reader.
Take `CCCCOc1ccc(N)cc1`: the outcome was inactive.
Take `C1COCCN1`: the compound was classed as inactive.
On the same count and under the same terms, as for `Nc1cc(Cl)c(N)c(Cl)c1`, the entry is “inactive”.
Same read-out and setting: as for `OC[C@@H](O)[C@@H](O)[C@H](O)[C@@H](O)CO`, the entry is “inactive”.
In the case of `CCCCCCOC(=O)c1ccccc1`, the call was inactive.
On the same count and under the same terms, as for `CNC(=S)NC`, the entry is “inactive”; as for `Cc1ccc(S(=O)(=O)NCl)cc1`, “inactive”; as for `CCCCCC=O`, “inactive”.
Still for that read-out and setting: as for `O=C(OCCOCCOCCOC(=O)c1ccccc1)c1ccccc1`, the entry is “inactive”.
Same read-out and setting: as for `CCN(CC)c1ccc2c(C)cc(=O)oc2c1`, the entry is “inactive”.
Take `O=S(=O)(O)c1ccc2ccccc2c1`: the call was inactive.
Take `CC/C=C\CCOC(C)=O`: the result was inactive.
With `C(=C(c1ccccc1)c1ccccc1)c1ccccc1`, the compound was called inactive.
In the case of `CCCCCCCCCCCCCCCC[N+](C)(C)Cc1ccccc1`, the AC50 – broadly, the midpoint of the concentration-response curve, whichever way the signal moves – is 42.5 µM (active) and 23 µM (active).
On to `c1ccc(B(c2ccccc2)c2ccccc2)cc1`, for which the compound was called inactive.
For the compound `O=C(C=Cc1ccccc1)OCC=Cc1ccccc1`, the compound was classed as inactive.
Same read-out and setting: as for `CC(CCl)OP(=O)(OC(C)CCl)OC(C)CCl` (centres undefined), the entry is “inactive”.
Turning to `CC(Cc1ccc(O)c(O)c1)C(C)Cc1ccc(O)c(O)c1` (centres undefined), the AC50 is 63.6 µM (active).
On to `Nc1ccc([N+](=O)[O-])cc1O`, for which the compound was classed as inactive.
As for `CCc1ccc(C(c2ccc(CC)cc2)C(Cl)Cl)cc1`, the result was inactive.
Same read-out and setting: as for `Cc1cc(C)cc(O)c1`, the entry is “inactive”; as for `CN(C)Cc1ccccc1O`, “inactive”.
Same read-out and setting: as for `C#C[C@]1(O)CC[C@H]2[C@@H]3CCc4cc(OC)ccc4[C@H]3CC[C@@]21C`, the entry is “inactive”; as for `CCCCNc1ccccc1`, “inactive”.
